The campaign covered roughly 1,300 compounds. About 360 (28%) were called active.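 The calls were made as follows: active = average inhibition of at least 50%, with Z-scores no higher than 3 in both the phospho-tyrosine peptide and fluorescence counterscreens; inactive = the rest.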 The sample as a whole holds a higher share of actives than the screen did.
Columns and labels:
[1] = Nef-activated Hck kinase blockers, duplicate retest – biochemical, Z-Lyte FRET, 384-well, p-Tyr peptide counterscreen, confirmation (AID 463188); conditions: Recombinant Hck-YEEI:Nef, Z-Lyte FRET kinase assay; measured here: p-Tyr peptide counterscreen; at 10 µM
[2] = target: Tyrosine-protein kinase HCK (Homo sapiens) (UniProt P08631); assay: as above; conditions: Recombinant Hck-YEEI:Nef, Z-Lyte FRET kinase assay; at 10 µM; stronger effect = higher value
Tyrosine-protein kinase HCK (Homo sapiens), sequence (P08631 whole entry, looked up): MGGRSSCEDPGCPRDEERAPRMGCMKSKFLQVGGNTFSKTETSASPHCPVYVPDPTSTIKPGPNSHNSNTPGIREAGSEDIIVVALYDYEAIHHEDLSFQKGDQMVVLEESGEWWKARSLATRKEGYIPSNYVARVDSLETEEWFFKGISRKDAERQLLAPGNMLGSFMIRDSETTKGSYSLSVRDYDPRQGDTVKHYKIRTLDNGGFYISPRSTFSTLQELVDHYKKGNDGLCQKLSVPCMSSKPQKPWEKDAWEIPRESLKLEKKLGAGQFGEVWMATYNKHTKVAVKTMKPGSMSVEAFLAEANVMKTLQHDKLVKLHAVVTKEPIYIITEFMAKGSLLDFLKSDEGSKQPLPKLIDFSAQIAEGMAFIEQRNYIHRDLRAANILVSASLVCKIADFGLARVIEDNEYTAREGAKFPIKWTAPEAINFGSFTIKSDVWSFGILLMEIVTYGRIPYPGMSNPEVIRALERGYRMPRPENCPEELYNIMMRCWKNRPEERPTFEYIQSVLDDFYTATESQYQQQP

O=C1NC(=O)N(Cc2ccco2)C(=O)/C1=C\c1ccc(-c2ccc(F)cc2)o1
z-score [1]: 0.915 | inhibition [2]: 68.2% (active)

COc1cc(Cn2c(N)c(C(=O)NCc3ccco3)c3nc4ccccc4nc32)cc(OC)c1OC
z-score [1]: 25.8 | inhibition [2]: 46.4% (inactive)

From PubChem BioAssay AID463188 (University of Pittsburgh Molecular Library Screening Center, 2010)
